Screening results (PubChem BioAssay)
Rows were chosen to be rich in hits. Some 1.8% of all compounds tested hit in one or more screens of this group.
Exocytosis inh: blocks lytic granule exocytosis | inhibition, % at 10 µM | actives 0.66% (n = 360,000) | TALL-104 LAMP-1 surface exposure, flow cytometry; cells stimulated with thapsigargin and PMA;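 active means inhibition above about 55%, limit read from the data; inconclusive means no clear call, values can overlap the other calls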
ABCB6 inh 2: human ABCB6 transporter inhibition. actives 0.19% (n = 360,000). AID 602162. K562-ABCB6 porphyrin accumulation, flow cytometry, 1 h; active compounds read low. fluorescence ratio to DMSO, % at 10 µM;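 active means fluorescence ratio to DMSO below 75%, the collection mean minus 3 SD; inconclusive means too few cells collected in the well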;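 further: signal is porphyrin accumulated inside mitochondria; 100% equals median channel fluorescence of DMSO control wells; lower ratio means ABCB6 inhibition with less porphyrin fluorescence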
Target sequence (Q9NP58 whole entry, looked up): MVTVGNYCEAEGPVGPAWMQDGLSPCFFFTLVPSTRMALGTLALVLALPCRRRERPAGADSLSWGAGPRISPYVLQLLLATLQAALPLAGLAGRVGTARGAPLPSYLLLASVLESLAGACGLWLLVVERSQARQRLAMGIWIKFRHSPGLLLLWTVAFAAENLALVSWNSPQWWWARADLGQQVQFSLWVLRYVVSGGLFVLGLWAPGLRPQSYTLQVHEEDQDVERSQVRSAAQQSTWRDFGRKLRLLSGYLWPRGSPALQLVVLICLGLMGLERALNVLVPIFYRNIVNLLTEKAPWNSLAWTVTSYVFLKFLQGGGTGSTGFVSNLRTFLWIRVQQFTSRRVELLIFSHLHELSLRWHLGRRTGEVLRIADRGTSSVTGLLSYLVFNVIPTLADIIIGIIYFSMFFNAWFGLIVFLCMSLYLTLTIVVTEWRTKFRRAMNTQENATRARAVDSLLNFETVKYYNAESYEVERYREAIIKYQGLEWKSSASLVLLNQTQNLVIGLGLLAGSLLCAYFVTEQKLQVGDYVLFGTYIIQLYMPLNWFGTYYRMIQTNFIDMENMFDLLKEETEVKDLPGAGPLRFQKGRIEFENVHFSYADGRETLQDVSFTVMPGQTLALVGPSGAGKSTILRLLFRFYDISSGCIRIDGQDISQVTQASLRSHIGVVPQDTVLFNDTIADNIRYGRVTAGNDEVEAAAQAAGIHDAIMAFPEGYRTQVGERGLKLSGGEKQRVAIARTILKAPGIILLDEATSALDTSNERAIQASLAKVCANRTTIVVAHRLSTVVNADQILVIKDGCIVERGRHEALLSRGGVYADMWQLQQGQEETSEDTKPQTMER
Myeloid diff 2: myeloid differentiation induction. ER-HoxA9 myeloid progenitors, lysozyme-GFP differentiation, flow cytometry. calls only at 10 µM. actives 1% (n = 360,000);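 active means normalized GFP-positive differentiation at or above the plate's own cutoff, the solvent-only control mean plus 3 SD; inconclusive means no clear call, values can overlap the other calls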;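 further: cells exposed to compound for four days before flow analysis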
Myeloid diff: myeloid differentiation induction | shares compounds with Myeloid diff 2 | ER-HoxA9 myeloid progenitors, GFP/Mac1 double-positive flow | calls only | actives 2% (n = 2,300) | AID 651706;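 active means share of green or green-and-red cells above 9 and 9% in run 1 or 4 and 3% in run 2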
GFP autofluor: flagged as fluorescent in myeloid differentiation counter-screen. shares compounds with Myeloid diff 2. ER-HoxA9 myeloid progenitors, no estrogen, GFP autofluorescence flow cytometry; vehicle wells 0%, positive control 100%. fluorescence response, % (concentration not given with the values). actives 7.4% (n = 2,300). AID 651707;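 active means over 5% cells positive for green fluorescent reporter, or over 2% positive for both it and APC stain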;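 further: range taken on the double positive population between DMSO and positive control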
* = called active by the depositor; i = inactive; ? = inconclusive; . = no result given; + = active, no number.

SMILES	Exocytosis inh	ABCB6 inh 2	Myeloid diff 2	Myeloid diff	GFP autofluor
CCC(=O)Nc1ccc(C(=O)NNC(=O)C2CCCCC2)cc1	19	101	i	.	.
Cc1cc(C)c(NN=c2c(=O)c3ccccc3c2=O)c(C)c1	1	101	+	i	0
CCC(C)[C@H](NC(=O)NCc1ccccc1Cl)C(=O)OC (stereo partly specified)	0	95	i	i	0
c1ccc(-n2cc(CN3CCC(N4CCOCC4)CC3)c(-c3ccc4c(c3)OCO4)n2)cc1	2	94	+	i	0
Cc1ccc(O)c(-c2cc(-c3ccc(F)cc3)no2)c1	2	97	i	.	.
O=C(c1ccc(-c2ccc([N+](=O)[O-])cc2)o1)N1CCCC(C(F)(F)F)C1 (stereo unspecified)	5	98	i	.	.
O=C(CSc1nc2ccccc2n1CC(=O)N1CCCC1)Nc1ccc2c(c1)OCO2	-2	97	+	i	0
O=C(NC1CCCCC1)C(c1ccco1)N(CCc1ccccc1)C(=O)C(F)(F)F (stereo unspecified)	-3	97	i	i	0
Cn1nc(-c2ccc(N3CCN(CCO)CC3)c([N+](=O)[O-])c2)c2ccccc2c1=O	-1	89	i	.	.
O=C(O)CSc1nnc(Cn2c(=O)sc3ccccc32)n1-c1cccc(Cl)c1	-2	104	i	.	.
Cc1ccc(/C=C/c2onc(C)c2S(=O)(=O)N2CCC(C(=O)NC(C)(C)C)CC2)cc1	-2	100	i	.	.
C[C@H](CO)N1C[C@H](C)[C@@H](CN(C)Cc2ccc(Oc3ccccc3)cc2)Oc2cc(Br)ccc2S1(=O)=O	24	98	i	.	.
CC(=O)c1ccc(N2CCN(C(=O)c3cccs3)C(C)C2)c(F)c1 (stereo unspecified)	-1	106	i	.	.
CC(C)(C)c1ccc(CC(=O)N2CCC2(C)C(=O)NS(=O)(=O)c2cccc(OC(F)F)c2)cc1 (stereo unspecified)	19	97	i	.	.
CC(=O)Nc1ccc(-c2ccnc3c2CC(C)(C(=O)NCCC(F)(F)F)O3)cc1 (stereo unspecified)	-4	95	i	.	.
C=C1SC(=Nc2c(C)cc(C)cc2C)N(C(=O)c2sc3ccccc3c2Cl)C12CCCCC2	-17	100	i	.	.
COc1ccc(CC(=O)OCC(=O)NC2CCCC(C)C2C)cc1 (stereo unspecified)	16	96	i	.	.
CCN1C/C(=C/c2ccc(OC)c(O)c2)C(=O)/C(=C/c2ccc(OC)c(O)c2)C1	0	99	i	.	.
CC1Nc2ncnc(N3CCc4ccccc4C3)c2N(Cc2ccc(Cl)cc2)C1=O (stereo unspecified)	-2	105	i	.	.
CC1(C)c2[nH]c3ccccc3c2C[C@H]2C(=O)N(Cc3ccc(F)cc3)C(=O)N21	-5	92	i	.	.
O=C(Nc1cccc2cccnc12)c1ccccc1Cl	0	93	i	.	.
COc1ccc(-c2noc(-c3ccccc3-c3ccccc3)n2)cc1OC	21	90	i	.	.
OC[C@@H]1CN(Cc2cccc(C(F)(F)F)c2)C[C@H](n2cnc3c(NCc4ccco4)ncnc32)O1	-9	99	i	.	.
O=C1CC(c2ccc(Cl)cc2)CC(O)=C1C=NCCO (stereo unspecified)	-6	96	i	.	.
O=C(C[C@@H]1C/C=C\CC[C@H](Cc2ccc(F)cc2)C(=O)OC[C@@H](Cc2ccccc2)NC1=O)NCCO	-2	100	i	.	.
SMILES	Exocytosis inh	ABCB6 inh 2	Myeloid diff 2	Myeloid diff	GFP autofluor
CC(C)[C@@H]1Cc2[nH]n(C)c(=O)c2[C@H](c2ccc(F)cc2)O1	4	98	i	.	.
COc1ccccc1C(=O)NCCCNC(=O)c1ccccn1	-5	97	i	.	.
COc1ccc(OC)c(N(CC(=O)O)S(=O)(=O)c2ccc(OC)c(OC)c2)c1	6	97	+	i	1
N#C/C(=C\c1cc(Cl)cc(Cl)c1O)C(=O)NC1CCCCC1	0	102	i	i	0
NCCS(=O)(=O)O	0	101	i	.	.
CCOC(=O)[C@]12CCC=C1N(Cc1ccco1)C(=O)[C@H](CC(=O)N1CCCCC1)C2	14	102	i	.	.
CC1(C)CC2(CCCN(CC(O)(c3ccccc3)c3ccccc3)C2)CCO1 (stereo unspecified)	15	93	i	.	.
C[C@@H]1CN([C@@H](C)CO)C(=O)CCCn2nncc2CO[C@H]1CN(C)S(=O)(=O)c1ccc2ccccc2c1	-4	94	i	i	0
Cc1cccc(C)c1NC(=O)C1(C)CSCC(=O)N1CCOc1ccccc1 (stereo unspecified)	-8	.	i	i	0
O=C(O)c1cccc(S(=O)(=O)N2CCN(S(=O)(=O)c3ccc4ccccc4c3)CC2)c1	6	99	i	.	.
CON1C(=O)C(=O)N(OC)C(C)(C)C1C (stereo unspecified)	0	101	i	i	0
O=C(CCc1ccccc1)N/N=C/c1cc(Br)ccc1O	-2	103	i	i	0
Cc1ccc(Cn2c(=O)n(Cc3ccco3)c(=O)c3ccccc32)cc1	2	96	i	i	0
O=C(c1ccccc1)c1ccc(N2CCN(C(=O)c3ccc(F)cc3F)CC2)c(F)c1	6	91	i	.	.
Cc1ccc(S(=O)(=O)Nc2ccc3c(c2)OCCO3)cc1	-1	104	i	.	.
COC(=O)CSc1nc(N)c(C#N)c(-c2ccc(O)cc2)c1C#N	1	94	i	.	.
CC1(C)CC(=O)C=C(Nc2ccccc2N)C1	12	122	i	.	.
Cc1cc2nc(/N=C(\N)NC(=O)C(C)C)nc(C)c2cc1C	0	99	i	i	0
O=C1C2C(C(=O)N1/N=C/c1ccc([N+](=O)[O-])o1)C1C=CC2C12CC2 (stereo unspecified)	3	98	i	.	.
CCCc1cc(=O)[nH]c(SC(C)C(=O)N2c3ccccc3CC2C)n1 (stereo unspecified)	21	101	?	.	.
CCN1C(=O)C(=O)N(CC(=O)Nc2cccc(C(F)(F)F)c2)C1=O	-2	97	i	.	.
COc1cccc(OC)c1CN1CCCC(C(=O)c2ccccc2SC)C1 (stereo unspecified)	7	98	i	.	.
Cc1cn([C@H]2C[C@H](O)[C@@H](/C=C/C(=O)NCCc3cccs3)O2)c(=O)[nH]c1=O	0	98	i	.	.
O=C(NCc1cccnc1)C1CCN(C(=O)c2ccc(Cl)cc2Cl)CC1	2	88	i	.	.
CC(C)(C)OC(=O)NCCc1nnc(SCc2ccccc2)o1	-3	93	i	.	.
NNC(=O)c1ccc(COc2cccc3ccccc23)o1	-3	92	+	i	0
O=C(CN1C(=O)NC2(CCCCCCC2)C1=O)N1CCc2ccccc2C1	4	98	i	.	.
CCC(=O)NC(=S)Nc1ccc(S(=O)(=O)NC2CCCCC2)cc1	3	96	i	.	.
COCCNC(=O)c1oc2ccc3c(c2c1C)C(O)CC(C)(C)O3 (stereo unspecified)	-9	99	i	.	.
COC(=O)c1cc(C(=O)OCC(=O)NC(=O)c2ccccc2)cc([N+](=O)[O-])c1	4	95	i	.	.
